# Data reported in the supplement of paper PMC13380429.
# System: Vero E6 infected with SARS-CoV-2
# Experiment: morphology score (similarity to uninfected cells); higher = more like uninfected cells
# Conditions: 24 h
row,SMILES,morphology score
1,COc1cc2c(NC3CCN(C(C)C)CC3)nc(N3CCC(F)(F)CC3)nc2cc1OCCCN1CCCC1 (10 µM),0.243
2,CC(C)Cc1ccc([C@@H](C)C(=O)NCCO)cc1 (racemic) [mabuprofen] (10 µM),0.127
3,O=C(O[C@H]1CN2CCC1CC2)N(Cc1cc(F)c(F)c(F)c1)c1cccc(F)c1 [tarafenacin] (10 µM),0.371
4,Cc1ccc(C(=O)Nc2cccc(C(F)(F)F)c2)cc1Nc1nc(-c2cccnc2)nc2c1cnn2C (10 µM),-0.0613
5,NC(=O)N/N=C/c1ccc([N+](=O)[O-])o1 [nitrofurazone] (10 µM),0.187
6,Oc1cc(CNC(=S)/C=C/c2cc(O)c(O)c(Br)c2)cc(O)c1O (0.833333 µM),0.194
7,CN(CCc1ccc(Cl)c(Cl)c1)CCN1CCCC1 (10 µM),0.355
8,CC[C@H]1[C@@H](O)[C@@H]2[C@H](CC[C@]3(C)[C@@H]([C@H](C)CCOS(=O)(=O)O)CC[C@@H]23)[C@@]2(C)CC[C@@H](O)C[C@@H]12 (10 µM),-0.0685
9,CC(C)Oc1ccc(-c2nn([C@@H](C)c3oc4ccc(F)cc4c(=O)c3-c3cccc(F)c3)c3ncnc(N)c23)cc1F (10 µM),0.0291
10,O=C1OC2(c3ccc(O)cc3Oc3cc(O)ccc32)c2ccccc21 [fluorescein] (10 µM),0.0519
11,CCC(=O)NO (10 µM),0.00785
12,CC(C)C(=O)Nc1ncc(-c2cc(C(F)F)nn2-c2c(Cl)cccc2Cl)s1 (10 µM),-0.133
13,C[C@@]12C[C@@]3(O)O[C@@H](O1)[C@]1(COC(=O)c4ccccc4)[C@H]3C[C@@]12O[C@@H]1O[C@H](CO)[C@@H](O)[C@H](O)[C@H]1O [paeoniflorin] (10 µM),0.192
